In PubChem BioAssay (NCATS):
Inconclusive results are not listed. Entries that show only a call come without a potency. The source made the active and inactive calls. Calls follow the shape of the dose curve; as a rule, active = well fitted inhibition curve with a large enough effect; inconclusive = small, poorly fitted or top-dose-only effect; inactive = flat fitted curve, though single readings scatter.

molecular target: Calcium and integrin-binding protein 1 (Homo sapiens) (UniProt Q99828); test: Primary qHTS for Identification of Calcium Integrin Binding Protein 1 (CIB1) Competitor (AID 1508620); conditions: CIB1-GST / FITC-alphaIIb peptide fluorescence polarization; series mostly up to 114 µM;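 also: GST tagged CIB1 binding a fluorescein labelled alphaIIb integrin peptide tracer; top concentration of the series differs between compounds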
Sequence (Q99828 whole entry, looked up): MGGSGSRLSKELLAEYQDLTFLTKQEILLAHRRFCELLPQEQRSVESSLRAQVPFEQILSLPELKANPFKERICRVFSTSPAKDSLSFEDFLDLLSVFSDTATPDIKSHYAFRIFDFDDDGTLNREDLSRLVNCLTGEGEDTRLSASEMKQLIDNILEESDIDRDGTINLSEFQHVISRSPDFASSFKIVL
Summary of the method: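 Fluorescence polarization competition: CIB1-GST (1 uM final) preincubated with compound 15 min at room temperature, then FITC-labeled alphaIIb peptide (100 nM final) added for another 15 min. Polarization read at Ex 480/Em 540.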

Structure (SMILES) | Potency
O=C(Nc1ccc(Cl)c(Cl)c1)Nc1ccnc(-c2ccncc2)n1 | inactive
Cc1ccc(OCCn2c(CCNC(=O)Cc3ccc(F)cc3F)nc3ccccc32)cc1 | inactive
O=C(Nc1ccc(-c2cccnc2)nc1)c1cccs1 | inactive
Oc1ccc(-c2ccccc2F)c2cccnc12 | inactive
COc1cc(F)c(S(=O)(=O)N2CCCN(S(=O)(=O)c3ccc(N)cc3)CC2)c(F)c1 | inactive
Cc1ccc(S(=O)(=O)NC(N)=NCCC[C@@H](NC(=O)CNC(=O)c2ccccc2)C(=O)Nc2cc(C(F)(F)F)ccc2Cl)cc1 | inactive
Cc1ccc(NC(=O)CSc2nnc(-c3cccc([S+](=O)([O-])N4CCCC4)c3)n2-c2ccccc2)cc1 | inactive
Cc1ccc(OCCn2c(CCNC(=O)C3CCOCC3)nc3ccccc32)cc1 | inactive
CCn1cnc2c(Nc3ccc(CC(=O)N=C(N)N)cc3)nc(C#N)nc21 | inactive
COc1cccc(C2c3c(ncn(-c4ccc(C)cc4)c3=N)Oc3ccc4ccccc4c32)c1 (stereo not given) | inactive
Cc1cc(C)nc(Nc2nnc(N3CCN(c4cccc(C(F)(F)F)c4)CC3)s2)c1 | inactive
Clc1cccc(CSc2nc3ncc(Br)cc3[nH]2)c1 | inactive
COc1cc(O)c(C(CC(=O)N2CCCC(C(C)C)C2)c2ccc3c(c2)OCO3)c(OC)c1 (stereo not given) | inactive
O=C1c2ccccc2C(=O)N1Cc1ccccn1 | inactive
N#Cc1nc(Nc2cccc(Br)c2)nc(NC2CCCC2)n1 | inactive
N#Cc1c(-c2cccc([N+](=O)[O-])c2)no[n+]1[O-] | inactive
Cc1ccc(OCCn2c(CCNC(=O)/C=C/c3ccccc3)nc3ccccc32)cc1 | inactive
COc1cccc(NC(=S)N2CCN(c3cccc(C(F)(F)F)n3)CC2)n1 | inactive
Cc1c(-c2ccccc2)no[n+]1[O-] | inactive
Cc1noc(-c2sc3c(c2-c2nc4ccccc4s2)CCNC3)n1 | inactive

Structure (SMILES) | Potency
O=C(O)c1ccc(-n2cccc2/C=C2\SC(=O)N(Cc3ccc(Cl)cc3)C2=O)cc1 | inactive
O=c1[nH]c2ccc(S(=O)(=O)N3CCN(S(=O)(=O)c4c(F)cccc4F)CC3)cc2[nH]c1=O | inactive
Cc1cccc(CNc2ncnc3ccc(-c4cccc(Cl)c4)cc23)c1 | inactive
Cc1ccc(CNc2cccc(N3CCCCC3)c2)cc1 | inactive
Cc1cc(NC(=O)Nc2nnc(-c3ccncc3)s2)ccc1F | inactive
O=C1Cc2cc(S(=O)(=O)N3CCN(c4ccc(F)cc4)CC3)ccc2N1 | inactive
N#CN1CCC(NS(=O)(=O)c2ccc(C(F)(F)F)cc2)C1 (stereo not given) | inactive
Cc1cc(C)nc(NC(=S)N2CCN(c3ccc(C(F)(F)F)cc3C(F)(F)F)CC2)c1 | inactive
COc1ccc(NC(=O)C2=C(C)NC(Nc3nc4ccccc4o3)=NC2c2ccccc2Br)cc1 (stereo not given) | inactive
Cc1cc(CNc2ncnc3ccc(-c4ccc5c(c4)OCO5)cc23)c(C)o1 | inactive
Fc1cc(Cl)cc(-c2ccc(CNc3nc(-c4ccccc4C(F)(F)F)nc4ccccc34)cc2)c1 | inactive
O=C(Nc1ccc2ccccc2c1)Nc1nnc(-c2ccncc2)s1 | inactive
Cc1nc(C)c(-c2ccc3ncnc(NCc4ncc[nH]4)c3c2)s1 | inactive
CCOc1ccc(C(=O)Oc2ccc(-c3nc4ccccc4[nH]3)cc2)cc1 | inactive
N#Cc1ccc(Nc2ncc(-c3cccc4ccccc34)o2)cc1 | inactive
CC(=O)Nc1sc2c(c1-c1nc3ccccc3s1)CCN(C(C)=O)C2 | inactive
O=C(Nc1cccc(Cc2ccccc2)c1)c1ccc(-c2cccc([N+](=O)[O-])c2)o1 | inactive
COc1cccc(-c2nnc3n2N=C(c2c(OC)cccc2OC)CS3)c1OC | inactive
O=C1CCc2cc(S(=O)(=O)Nc3ccccc3-c3ccccc3)ccc2N1 | inactive
c1cc2c(cc1CNc1ccc(N3CCOCC3)cc1)OCO2 | inactive
